Test results reported in PubChem BioAssay (NCATS).
“And” between values parts separate entries of the source, which are not always exact repeats. Equal entries are not always repeated. Results filed as inconclusive are left out. The source made the active and inactive calls. Calls follow the shape of the dose curve; as a rule, active = well fitted curve in the direction sought with a large enough effect; inconclusive = small, poorly fitted or top-dose-only effect, or another doubt; inactive = no such curve, though single readings can be large; an effect the other way counts as inactive or inconclusive.

Experiments:
HEK293 = test: Cytotoxic Profiling of Annotated Libraries Using Quantitative High-Throughput Screening (AID 1296008); details: Five cell lines viability, CellTiter-Glo ATP luminescence, 48-72 h; max response: stronger effect = lower value; also: nearly all actives have a fitted effect of over 60% in size
Outline: (§1)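 Cytotoxicity was measured as CellTiter-Glo ATP luminescence, read after 10 min at room temperature. Compound treatment of the cells lasted 48 or 72 hr at 37 degrees Celsius in a qHTS format.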

HaCat [1] = test: as above; details: Five cell lines viability, CellTiter-Glo ATP luminescence, 48-72 h; max response: stronger effect = lower value
Outline: as §1

KB-3-1 = test: as above; details: Five cell lines viability, CellTiter-Glo ATP luminescence, 48-72 h; max response: stronger effect = lower value
Outline: as §1

NIH3T3 = test: as above; details: Five cell lines viability, CellTiter-Glo ATP luminescence, 48-72 h; max response: stronger effect = lower value
Outline: as §1

MKL-2 = test: qHTS assay to identify novel small-molecules to repurpose for Merkel cell carcinoma treatment (AID 1296009); details: MCC and control cell lines, CellTiter-Glo viability, 72 h; series mostly up to 46 µM; also: nearly all actives have a fitted effect of over 60% in size
Outline: (§2)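 72 hr, 37 degree celsius; NPC 8-pt / MIPE 11-pt dose response; compound pinned in DMSO; CellTiter-Glo, 10 min RT, luminescence; normalized to no-cell and DMSO controls.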

C33A = test: Primary qHTS to identify gynecologic anti-cancer compounds using libraries of approved drugs and bioactive compounds (AID 1345084); details: Gynecologic cancer cell panel viability, ATPlite luminescence, 48 h; series mostly up to 57.5 µM; also: nearly all actives have a fitted effect of over 55% in size
Outline: (§3)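 Measured: luminescence after ATPlite addition (15 min, RT). Exposure: 48 h, 37 C, 5% CO2.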

Es-2 = test: as above; details: Gynecologic cancer cell panel viability, ATPlite luminescence, 48 h; series mostly up to 57.5 µM
Outline: as §3

HeLa = test: as above; details: Gynecologic cancer cell panel viability, ATPlite luminescence, 48 h; series mostly up to 57.5 µM
Outline: as §3

Hek293T = test: as above; details: Gynecologic cancer cell panel viability, ATPlite luminescence, 48 h, control line for the selectivity index; series mostly up to 57.5 µM
Outline: as §3

MCC-13 = test: qHTS assay to identify novel small-molecules to repurpose for Merkel cell carcinoma treatment (AID 1296009); details: MCC and control cell lines, CellTiter-Glo viability, 72 h; series mostly up to 46 µM; also: nearly all actives have a fitted effect of over 60% in size
Outline: as §2

MKL-1 = test: as above; details: MCC and control cell lines, CellTiter-Glo viability, 72 h; series mostly up to 46 µM
Outline: as §2

UISO = test: as above; details: MCC and control cell lines, CellTiter-Glo viability, 72 h; series mostly up to 46 µM
Outline: as §2

WaGa = test: as above; details: MCC and control cell lines, CellTiter-Glo viability, 72 h; series mostly up to 46 µM
Outline: as §2

CAOV3 = test: Primary qHTS to identify gynecologic anti-cancer compounds using libraries of approved drugs and bioactive compounds (AID 1345084); details: Gynecologic cancer cell panel viability, ATPlite luminescence, 48 h; series mostly up to 57.5 µM; also: nearly all actives have a fitted effect of over 55% in size
Outline: as §3

CASKI = test: as above; details: Gynecologic cancer cell panel viability, ATPlite luminescence, 48 h; series mostly up to 57.5 µM
Outline: as §3

JEG-3 = test: as above; details: Gynecologic cancer cell panel viability, ATPlite luminescence, 48 h; series mostly up to 57.5 µM
Outline: as §3

HACAT [2] = test: qHTS assay to identify novel small-molecules to repurpose for Merkel cell carcinoma treatment (AID 1296009); details: MCC and control cell lines, CellTiter-Glo viability, 72 h; series mostly up to 44.8 µM; also: nearly all actives have a fitted effect of over 60% in size
Outline: as §2
% is scaled to controls: 0 for no effect and ±100 for the full control effect; potency is read from the fitted curve at half-maximal effect.

c1nc2nc(Nc3ccc(N4CCOCC4)cc3)nc(NC3CCCCC3)c2[nH]1
active: Potency (HEK293) 935 nM and 252 nM | Potency (HaCat [1]) 2.64 µM and 2 µM | Potency (KB-3-1) 4.18 µM | Potency (NIH3T3) 1.48 µM and 2.24 µM | Potency (MKL-2) 16.6 µM | Potency (HeLa) 2.82 µM
inactive: Potency (C33A) | Potency (Es-2) | Potency (Hek293T)

C[C@@H](Oc1cc(-c2cnn(C3CCNCC3)c2)cnc1N)c1c(Cl)ccc(F)c1Cl
inactive: Potency (MCC-13)
active: Potency (HEK293) 4.18 µM and 4.11 µM and 5.8 µM | Potency (HaCat [1]) 13 µM and 10.3 µM | Potency (KB-3-1) 6.51 µM | Potency (NIH3T3) 3.72 µM and 2.91 µM and 5.17 µM | Potency (MKL-1) 13.2 µM | Potency (UISO) 14.8 µM | Potency (WaGa) 23.5 µM | Potency (C33A) 20 µM | Potency (CAOV3) 11.2 µM and 12.6 µM | Potency (CASKI) 14.1 µM | Potency (HeLa) 3.55 µM and 14.1 µM | Potency (Hek293T) 25.1 µM | Potency (JEG-3) 28.2 µM

CC1=C(CO)C(=O)O[C@@H]([C@@H](C)[C@H]2CC[C@H]3[C@@H]4C[C@H]5O[C@]56[C@@H](O)C=CC(=O)[C@]6(C)[C@@H]4CC[C@]23C)C1
active: Potency (HEK293) 332 nM | Potency (HaCat [1]) 2.64 µM | Potency (KB-3-1) 1.05 µM | Potency (NIH3T3) 2.09 µM | Potency (MCC-13) 0.662 µM | Potency (MKL-2) 0.132 µM | Potency (UISO) 0.743 µM | Potency (WaGa) 0.264 µM

CN(C)CC=CC(=O)Nc1cc2c(Nc3ccc(F)c(Cl)c3)ncnc2cc1O[C@H]1CCOC1
inactive: max response (HaCat [1]) -151%
active: Potency (HEK293) 1320 nM | Potency (KB-3-1) 4.18 µM | Potency (NIH3T3) 3.72 µM | Potency (MKL-1) 14.8 µM | Potency (MKL-2) 5.26 µM | Potency (UISO) 14.8 µM | Potency (WaGa) 14.8 µM

Cc1ccc(C(N)=O)cc1Nc1nccc(-c2cn(C(C)C)c3cnccc23)n1
active: Potency (HEK293) 6510 nM | Potency (HaCat [1]) 23.5 µM | Potency (KB-3-1) 5.8 µM | Potency (NIH3T3) 10.5 µM | Potency (MKL-2) 20.9 µM | Potency (UISO) 4.18 µM | Potency (C33A) 3.16 µM | Potency (CASKI) 17.8 µM | Potency (HeLa) 25.1 µM | Potency (Hek293T) 17.8 µM
inactive: Potency (JEG-3)

CCn1nnc2c(N3CCOCC3)nc(-c3ccc(NC(=O)Nc4ccc(C(=O)N5CCN(C)CC5)cc4)cc3)nc21
inactive: Potency (MCC-13) | Potency (C33A)
active: Potency (HEK293) 206 nM | Potency (HaCat [1]) 662 nM and 1.16 µM | Potency (KB-3-1) 11.8 nM and 146 nM | Potency (NIH3T3) 0.517 µM | Potency (MKL-2) 0.0105 µM | Potency (UISO) 0.0332 µM | Potency (CAOV3) 316 nM | Potency (CASKI) 0.251 µM | Potency (Es-2) 1.12 µM | Potency (Hek293T) 0.631 µM

COc1cc2c(Oc3ccc(NC(=O)C4(C(=O)Nc5ccc(F)cc5)CC4)cc3F)ccnc2cc1OCCCN1CCOCC1
inactive: Potency (JEG-3)
active: Potency (HEK293) 8.33 µM and 18.4 µM | Potency (HaCat [1]) 4.18 µM and 6.51 µM | Potency (KB-3-1) 1.32 µM and 2.91 µM | Potency (NIH3T3) 526 nM and 731 nM | Potency (MCC-13) 14.8 µM | Potency (MKL-1) 4.69 µM | Potency (UISO) 6.62 µM | Potency (CAOV3) 10000 nM | Potency (Es-2) 25.1 µM | Potency (HeLa) 6.31 µM | Potency (Hek293T) 7.94 µM

O=C(O)Cn1nnc(-c2cc(N3CCC(Oc4cc(F)ccc4Br)CC3)no2)n1
inactive: outcome (HaCat [1]) | Potency (HACAT [2]) | Potency (MCC-13) | Potency (MKL-1) | Potency (MKL-2) | Potency (UISO) | Potency (WaGa) | Potency (C33A) | Potency (CASKI) | Potency (HeLa) | Potency (Hek293T) | Potency (JEG-3)
active: Potency (HEK293) 1.18 µM and 1.3 µM | Potency (KB-3-1) 3.72 µM and 2.31 µM
